Active and inactive are the calls of the source. How the calls were made is not given here.

Broadly, the inhibition is the percentage by which the read-out fell short of the control.

Chain of Pantothenate synthetase (Mycobacterium tuberculosis (strain ATCC 25618 / H37Rv)) (P9WIL5 whole entry, looked up): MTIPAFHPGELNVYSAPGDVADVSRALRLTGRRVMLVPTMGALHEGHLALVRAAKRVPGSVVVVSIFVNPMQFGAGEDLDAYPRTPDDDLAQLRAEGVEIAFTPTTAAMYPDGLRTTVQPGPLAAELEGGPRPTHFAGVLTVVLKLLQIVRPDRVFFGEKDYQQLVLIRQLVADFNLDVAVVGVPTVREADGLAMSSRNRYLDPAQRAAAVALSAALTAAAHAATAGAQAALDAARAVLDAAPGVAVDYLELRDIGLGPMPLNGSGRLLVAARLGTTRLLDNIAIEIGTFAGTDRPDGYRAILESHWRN

This test has as its target Pantothenate synthetase (Mycobacterium tuberculosis (strain ATCC 25618 / H37Rv)) (UniProt P9WIL5). The test is described as follows: Coupled enzyme confirmation of inhibitors against recombinant Mtb PanC (AID 375).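 Further: 0% = full reaction with vehicle and 100% = no enzyme background.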 Particulars: coupled enzyme assay; at 10 µM, stronger effect = higher value.
Regarding `CCOC(=O)C1CCN(c2c(NC3CCCc4ccccc43)c(=O)c2=O)CC1` (stereo not drawn), the inhibition was 2% (inactive).
On to `O=c1ccc2cc3c([nH]c4ccc(Br)cc43)oc-2c1O`, for which the inhibition is 0% (inactive).
For the compound `COCCCNC(=O)CCc1nc(-c2ccccc2Cl)no1`, the inhibition is 0% (inactive).
The figure for `Cc1ccccc1Cn1ccc(NC(=O)c2onc(C)c2Cl)n1` is 0% (inactive).
For `CC1CCN(C(=O)CCNS(=O)(=O)c2ccccc2)CC1`, the inhibition was 3% (inactive).
`Cc1cc(C)n(-c2ccc(C(=O)Oc3ccc4c(c3)OCO4)cc2)n1`: the inhibition was 1% (inactive).
Turning to `Cc1cccc(NC2SC(=O)N(c3ccccc3)C2=O)c1` (stereo not drawn), the inhibition was 0% (inactive).
Consider `O=C(Nc1cccc(C(F)(F)F)c1)c1cccnc1N1CCCC1`, for which the inhibition is 4% (inactive).
For the compound `C=CCn1c(SCC(=O)C(C)(C)C)nnc1-c1ccccn1`, the inhibition is 3% (inactive).
Regarding `CCCN(CCC)C(=O)C(CCC(=O)O)NC(=O)c1ccccc1` (stereo not drawn), the inhibition was 0% (inactive).
Turning to `Nc1nc(N2C(=O)C3CC=CCC3C2=O)nn1-c1ccccc1` (stereo not drawn), the inhibition is 0% (inactive).
In the case of `CCSc1nc(N)c(C#N)c(-c2ccccc2Cl)c1C#N`, the inhibition is 6% (inactive).
On to `Fc1cccc(Cl)c1Cn1nnc2c(NCc3ccccn3)ncnc21`, for which the inhibition was 0% (inactive).
`Cc1nnc(NS(=O)(=O)c2ccc(N)cc2)s1`: the inhibition is 0% (inactive).
Next, `CCOCCCNC(=O)C1CCN(S(=O)(=O)N(CC(C)C)CC(C)C)CC1`: 0% (inactive).
Next, `CCc1nnc2n1N=C(c1ccc(-c3ccc(Cl)cc3Cl)o1)CS2`: 3% (inactive); `COc1ccc(S(=O)(=O)N(CCN2CCOCC2)Cc2cc(OC)ccc2OC)cc1`: 4% (inactive); `O=C(c1ccco1)N1CCN(C(=O)c2sccc2-c2ccccc2)CC1`: 0% (inactive).

Source of the values: PubChem BioAssay.
